Reference: PubChem BioAssay AID493056 (National Center for Advancing Translational Sciences (NCATS), 2011)
Screen size: about 360,000 compounds; about 2,400 (0.67%) were called active. What follows is part of a selection rich in actives, with near analogues and random picks from the rest. Unmarked numbers belong to inactive results. Cut-off read from the data, not from the text of the source: active = enhancement above about 30%; inactive = the rest.

The compounds below were run against Thyrotropin-releasing hormone receptor (Homo sapiens) (UniProt P34981) (assay: qHTS for Small Molecule Agonists and Allosteric Enhancers of Human TRH Receptor: Primary Screen for Enhancers). Details: TRHR cells, fluo-8 calcium fluorescence, EC20 TRH enhancement; at 2 µM; active compounds read high.
Method in brief: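 TRHR-expressing cells loaded with fluo-8 calcium dye were read kinetically (ex 480/em 530) during compound addition, then stimulated with an EC20 of TRH (10 nM final). Enhancement of the Gq-mediated intracellular calcium response was scored.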
Note: 0% is about no effect.

Thyrotropin-releasing hormone receptor (Homo sapiens), sequence (P34981 whole entry, looked up): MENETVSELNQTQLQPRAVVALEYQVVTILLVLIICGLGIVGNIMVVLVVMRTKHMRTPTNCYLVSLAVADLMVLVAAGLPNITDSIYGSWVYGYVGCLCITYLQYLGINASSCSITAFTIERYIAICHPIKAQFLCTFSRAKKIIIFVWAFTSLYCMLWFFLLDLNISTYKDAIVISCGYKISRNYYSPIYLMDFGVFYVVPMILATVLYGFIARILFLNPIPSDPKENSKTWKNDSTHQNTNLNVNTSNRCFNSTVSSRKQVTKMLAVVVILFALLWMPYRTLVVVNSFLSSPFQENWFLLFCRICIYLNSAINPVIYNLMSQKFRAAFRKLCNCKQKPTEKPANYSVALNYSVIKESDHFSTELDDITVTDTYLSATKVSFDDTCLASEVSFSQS

`COc1ccc(Cl)cc1NC(=O)CN(C)Cc1ccc(OC)c(OC)c1` was tested, and the enhancement was 56.6% (active).
With `Cc1ccc(Cl)c(OCC(=O)N2CCc3ccccc3C2)c1` the enhancement was 61.4% (active).
`Cc1ccc(C)c(CN2C(=O)c3ccccc3S(=O)c3ccc(C(=O)N4CCOCC4)cc32)c1` (stereo unspecified) was tested, and the enhancement was 30.5% (active).
In the case of `CCc1ccc(S(=O)(=O)N/N=C\c2ccc([N+](=O)[O-])o2)cc1`, the enhancement is reported as 49.5% (active).
With `Oc1c(Br)cccc1/C=N/Nc1c(F)c(F)c(F)c(F)c1F` the enhancement was 35.3% (active).
`Cn1cccc1C1(C(F)(F)F)NCCNC1=O` (stereo unspecified) was tested, and the enhancement was 50.7% (active).
In the case of `Cc1ccc(C(=O)Nc2cc3c(cc2N2CCCC2)n(C)c(=O)c(=O)n3C)cc1`, the enhancement is reported as 32.4% (active).
For `O=C(NCC(=O)N(CC1CCCO1)C(C(=O)NC1CCCCC1)c1ccccc1)c1ccco1` (stereo unspecified), the enhancement was 35.9% (active).
For `CN(C)S(=O)(=O)c1cccc(NC(=S)NCc2ccc3c(c2)OCO3)c1`, the enhancement was 34% (active).
For `CCOc1ccc(C(C)=O)cc1COC(=O)CNC(=O)c1cccs1`, the enhancement was 34.6% (active).
`CCCNC(=O)c1ccc(N2CCC3(CC2)CC(c2cccc(Br)c2)=NO3)c(NC(=O)c2ccco2)c1` was tested, and the enhancement was 35.5% (active).
For `CCC(CC)c1nnc(NC(=O)C2=COCCO2)s1`, the enhancement was 36.4% (active).
With `Cc1cc(C(=O)CCl)c(C)n1CC1COc2ccccc2O1` (stereo unspecified) the enhancement was 45.8% (active).
In the case of `COn1c(-c2ccc(Cl)cc2Cl)nc2ncccc21`, the enhancement is reported as 31.3% (active).
`O=S(=O)(c1ccc(Br)cc1)c1nc(-c2ccccc2)oc1NCc1cccnc1` was tested, and the enhancement was 31.2% (active).
In the case of `Cc1cc(-c2ccccc2)n2nc(-c3ccccc3)cc2n1`, the enhancement is reported as 33% (active).
For `CSc1nnnn1-c1c(C)cc(C)cc1C`, the enhancement was 41.9% (active).
For `CCOC(OCC)c1ccc(/C=C\c2nccc(N)n2)cc1`, the enhancement was 30% (active).
In the case of `CSCCC(C(=O)NC1=NCCS1)N1C(=O)c2ccccc2C1=O` (stereo unspecified), the enhancement is reported as 33.2% (active).
With `Cc1cccc(C(=O)NCc2nnc(SC(C)C(=O)Nc3nnc(C)s3)n2C)c1` (stereo unspecified) the enhancement was 37.6% (active).
`Cc1ccc(NC(=O)CSc2nc3c([nH]c4ccccc43)c(=O)n2-c2ccccc2)c(C)c1` was tested, and the enhancement was 39.6% (active).

Point of comparison: `CCCCCn1c(CCNC(=O)c2ccc(F)cc2)nc2ccccc21`, enhancement -6.28%. Against it:
- COc1ccc(OC)c(NC(=O)CN(Cc2ccc(Cl)cc2)S(C)(=O)=O)c1 — higher, -0.638%
- COc1ccc(Cl)cc1NC(=O)CN(C)CC(=O)Nc1ccc2c(c1)OCO2 — higher, -3.24%
- Cc1ccc(Cl)c(OCC(=O)NN2CCN(C)CC2)c1 — higher, 1.82%
- O=C(COc1ccccc1Cl)N1CCCCCCC1 — higher, -0.869%
- Cc1cccc(CC(=O)Nc2cccc(-c3cn4cccnc4n3)c2)c1 — higher, -2.19%
- Cc1ccc(SCC(=O)Nc2ccc3oc(-c4ccccc4F)nc3c2)cc1 — higher, -1.22%
- CCc1ccc(N2C(=O)CN(S(=O)(=O)CC)CC2(C)C(=O)NC2CCCCC2)cc1 (stereo unspecified) — higher, -0.256%
- Cc1ccc(CCNC(=O)c2ccc3c(c2)N(Cc2cc(C)ccc2C)C(=O)c2ccccc2S3=O)cc1 (stereo unspecified) — higher, 26.1%
- O=C(c1ccc2c(c1)N(Cc1ccccc1F)C(=O)c1ccccc1S2(=O)=O)N1CCOCC1 — higher, 16.1%
- COc1ccc(NC(=O)C2CCN(c3ccc(Sc4ccc(C)cc4)nn3)CC2)c(OC)c1 — higher, 7.96%
- CCc1nn(CC(=O)N2CCN(c3ccc(Cl)cc3)CC2)c(=O)c2cc3occc3n12 — higher, 3.41%
- COc1ccc(S(=O)(=O)N/N=C\c2ccc(OC)c(COc3ccc(C)cc3[N+](=O)[O-])c2)cc1 — higher, -2.77%
- CCc1ccc(S(=O)(=O)Nc2ccc(C)c(NS(C)(=O)=O)c2)cc1 — higher, 2.33%
- O=c1c2ccccc2n(Cc2cccc(Cl)c2)c(=O)n1Cc1ccccc1 — higher, 1.58%
- CCOc1ccc(N(CC)C(=O)c2cc3c(=O)oc4ccccc4c3s2)cc1 — higher, -1.26%
- O=C1C(F)N([S+](=O)([O-])c2ccc3c(c2)OCCO3)CCN1[S+](=O)([O-])c1c(F)cccc1F (stereo unspecified) — higher, 3.19%
- N#CN1CCC(NC(=O)c2ccc(F)cc2)CC1 — higher, 1.17%
- Cn1c(=O)c2c(ncn2CC(=O)Nc2cccc(C(F)(F)F)c2)n(C)c1=O — higher, -2.46%
- O=[S+]([O-])(c1ccc2c(c1)OCCO2)N1CCN([S+](=O)([O-])c2c(Cl)cc(Cl)cc2Br)CC1 — higher, -1.85%
- CCOc1ccc(-n2c(SCC(=O)NCc3ccccc3)nc3n[nH]c(C)c3c2=N)cc1 — higher, -5.76%
- CCn1c(=O)c(=O)n(CC)c2cc(N3CCCCC3)c(NC(=O)c3ccc(Cl)cc3)cc21 — higher, 4.4%
- CCn1c(=O)c(=O)n(CC)c2cc(N3CCCCC3)c(NC(=O)c3cccc(F)c3)cc21 — higher, 4.18%
- Nc1ncc(S(=O)(=O)Nc2ccc(OC(F)(F)F)cc2)cn1 — higher, -5.87%
- Cc1ccc(N(C(=O)CNC(=O)c2ccco2)C(C(=O)NC2CCCC2)c2ccncc2)cc1 (stereo unspecified) — higher, 0.937%
- COc1ccc(N(C(=O)CNC(=O)c2ccco2)C(C(=O)NCC2CCCO2)c2ccccc2)cc1Cl (stereo unspecified) — lower, -16.4%
- CCOc1ccc(Nc2ncnc3scc(-c4ccc(OC)cc4)c23)cc1 — higher, -0.508%
- CN(C)S(=O)(=O)c1cccc(NC(=O)COc2ccc3ccccc3c2)c1 — higher, -1.36%
- O=C(NCc1ccc2c(c1)OCO2)C12CC3CC(CC(C3)C1)C2 — higher, -3.78%
- COc1ccccc1N1CCN(c2ncnc3onc(-c4cccc(Cl)c4)c23)CC1 — higher, -1.85%
- COc1ccc(C(=O)COC(=O)CNC(=O)c2cccs2)cc1Br — higher, 2.56%
- CCOc1ccc(C(C)=O)cc1COC(=O)c1cnc(Cl)c(Cl)c1 — higher, 22.5%
- O=C(Nc1ccccc1N1CCN(C(=O)c2ccccc2)CC1)c1ccco1 — higher, 7.38%
- CCCNC(=O)c1ccc(N2CCC3(CC2)CC(c2ccc(Cl)cc2)=NO3)c([N+](=O)[O-])c1 — higher, 0.894%
- COC(=O)c1ccccc1NC(=O)c1ccc(C#N)cc1 — higher, 6.65%
- Cc1ccc(NC(=O)CCCn2c(=O)c3cccn3c3ccccc32)cc1Cl — higher, 1.3%
- COc1ccc2c(c1)Cc1sc(NC(=O)c3ccccc3Br)nc1-2 — higher, 4.8%
- Cc1sc(NC(=O)C2=COCCO2)c(C#N)c1C — higher, 2.25%
- CCC(CC)c1nnc(NC(=O)c2nn(C)c(=O)c3ccccc23)s1 — higher, 6.49%
- Cc1ccccc1OCc1ccc(-c2nc(C#N)c(N3CCCCC3)o2)o1 — higher, 0.624%
- O=C(Nc1ccc(-c2nc3cc(NC(=O)c4ccccc4Cl)ccc3o2)cc1)c1ccccc1Cl — higher, -6.24%
- COc1ccc(NC(=O)CC2COc3ccccc3O2)c(OC)c1 (stereo unspecified) — higher, -4.66%
- Cc1n[nH]c(C)c1S(=O)(=O)N1CCCC(C(=O)NCC2COc3ccccc3O2)C1 (stereo unspecified) — higher, -5.61%
- COc1ccc(NC(=O)Cn2c(=O)n(CCC(C)C)c(=O)c3cccnc32)cc1Cl — higher, 5.35%
- Cc1nc2cccnc2nc1C — higher, 1.62%
- Clc1ccc(COn2c(-c3ccc(Cl)cc3Cl)nc3ncccc32)cc1 — lower, -14.4%
- O=S(=O)(c1ccccc1)c1nc(-c2ccccc2F)oc1NCc1cccnc1 — higher, 0.0883%
- Cc1ccc(S(=O)(=O)c2nc(-c3cccs3)oc2NCc2cccnc2)cc1 — higher, -3.44%
- Cc1ccc(-n2cnc3cc(C(=O)NCCC4=CCCCC4)ccc32)cc1Cl — higher, -5.29%
- Cc1cc(N)n2nc(-c3ccc(C(C)(C)C)cc3)cc2n1 — higher, 1.1%
- Cc1cc(-c2ccccc2)n2nc(C)c(-c3ccccc3)c2n1 — higher, -0.179%
- Cc1ccc(C(=O)Nc2c(C(=O)NC(C)(C)C)oc3ccccc23)cc1 — higher, 6.66%
- N#CN1CCC(NS(=O)(=O)c2cccc(F)c2)C1 (stereo unspecified) — higher, -3.49%
- CCn1nnnc1SCC(=O)c1ccc(C)cc1C — higher, 7.37%
- COC(=O)c1ccccc1NC(=O)c1ccc2c(=O)n3c(nc2c1)CCCCC3 — higher, 1.88%
- COc1cc(Cl)c(NC(=O)C(NS(=O)(=O)c2cccs2)C(C)C)c(OC)c1 (stereo unspecified) — higher, 8.88%
- COc1ccc(Nc2ncc3c(n2)CCN(C(=O)OC(C)(C)C)C3)cc1 — higher, 2.63%
- Cc1ccc(-c2cc(C(F)(F)F)c(C#N)c(SCC(=O)Nc3ccccc3)n2)cc1 — higher, 7.58%
- Cc1ccc(Cl)cc1N1CCN(C(=O)C2CCC(CNS(=O)(=O)c3cccs3)CC2)CC1 (stereo unspecified) — higher, 4.4%
- CN(C)S(=O)(=O)c1ccc(C(=O)N(Cc2cccnc2)c2nc3c(F)cc(F)cc3s2)cc1 — lower, -9.57%
- Cc1cc2c(s1)c1cnn(Cc3c(F)cccc3Cl)c(=O)c1n2C — higher, 10.5%
- CC(NC(=O)COc1ccccc1)C(=O)NC1=NCCS1 (stereo unspecified) — higher, 1.42%
- CCCCN(C(=O)C(CCSC)N1C(=O)c2ccccc2C1=O)c1c(N)n(CCC)c(=O)[nH]c1=O (stereo unspecified) — higher, -0.146%
- CC(Sc1nnc(CNC(=O)c2ccccc2F)n1C)C(=O)Nc1nccs1 (stereo unspecified) — higher, -1.71%
- COc1ccccc1C(=O)NCc1nnc(SC(C)C(=O)Nc2nccs2)n1C (stereo unspecified) — higher, -2.08%
- O=S(=O)(c1ccc2c(c1)OCCCO2)N1CCN(S(=O)(=O)c2c(F)cccc2F)CC1 — higher, 2.65%
- N#Cc1nc(Nc2cc(F)cc(Cl)c2)nc(NC2CCCC2)n1 — higher, -2.09%
- O=C(NCc1ccccc1Cl)c1cccn1-c1nnc(N2CCCCC2)s1 — higher, -0.339%
- Cc1ccc(NC(=O)CSc2nc3c([nH]c4ccccc43)c(=O)n2-c2ccccc2)cc1Cl — higher, -2.92%
- Cc1cccc(NC(=O)CSc2nc3c([nH]c4ccccc43)c(=O)n2-c2cc(C)cc(C)c2)c1 — higher, 1.49%
